# Hits are enriched below; roughly 6.4% of the tested compounds scored in any of these assays.
# Luc counter = Kinase-Glo luciferase inhibition (counter-screen); Q27757; Kinase-Glo luciferase, ATP luminescence, 8 min; Potency, µM (titrated, usually from 38.3 µM), for inactives: at the top dose activity change, negative = inhibition, usual class: inhibitors; hit rate 0.28% among 200,000; AID 1379; note: nearly all actives have a fitted effect of over 60% in size
#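 Recombinant Kinase-Glo luciferase, 10 uM ATP (linear range), luciferin; imidazole pH 7.2 / KCl / MgCl2 / Tween / BSA buffer; 8 min RT; luminescence.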
# VP16 counter = Gal4-VP16 reporter inhibition counter-screen; Drosophila S2 Gal4-VP16 UAS-luciferase, luminescence, 20 h; Potency, µM (series often up to 53.6 µM), without a hit: at the top dose activity, negative = inhibition, actives largely listed as inhibitors; hit rate 3.5% among 310,000; AID 2546;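 note: Gal4-VP16 expression switched on by copper sulfate through the metallothionein promoter; nearly all actives have a fitted effect of over 50% in size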
# RORg inh = inhibitors of mouse ROR gamma transcriptional activity; P51450; Drosophila S2 Gal4-RORgamma UAS-luciferase reporter, 20 h; Potency, µM (highest dose often 53.6 µM), for inactives: at the top dose activity change, negative = inhibition, actives largely listed as inhibitors; hit rate 5.4% among 310,000; note: nearly all actives have a fitted effect of over 60% in size
# Target sequence (P51450 whole entry, looked up, the tested form may be a part): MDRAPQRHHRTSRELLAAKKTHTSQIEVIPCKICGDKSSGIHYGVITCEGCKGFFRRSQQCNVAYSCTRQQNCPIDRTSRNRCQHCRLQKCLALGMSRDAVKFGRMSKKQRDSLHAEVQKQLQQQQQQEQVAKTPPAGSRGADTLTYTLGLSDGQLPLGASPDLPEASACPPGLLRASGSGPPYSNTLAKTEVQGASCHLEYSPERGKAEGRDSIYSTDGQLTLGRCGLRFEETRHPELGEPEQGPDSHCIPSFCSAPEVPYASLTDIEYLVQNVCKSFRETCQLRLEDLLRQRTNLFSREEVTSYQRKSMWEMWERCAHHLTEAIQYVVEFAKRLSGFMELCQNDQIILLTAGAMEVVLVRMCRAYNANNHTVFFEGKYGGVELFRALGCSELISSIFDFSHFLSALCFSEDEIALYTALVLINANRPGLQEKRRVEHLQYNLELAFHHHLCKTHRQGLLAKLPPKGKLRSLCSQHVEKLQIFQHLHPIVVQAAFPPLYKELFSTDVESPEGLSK
#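 Luminescence from a UAS-regulated Photinus luciferase reporter in stably transfected Drosophila Schneider cells is measured; decreased signal marks ROR gamma inhibition. Fusion expression is induced by 700 uM copper sulfate for 20 hr.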
# * marks the source's active call; other numbers are inactive results; ? = inconclusive; . = no result shown; [ ] = remark or other dose. Calls come from the whole dose curve; as a rule, active = well fitted curve in the direction sought with a large enough effect; inconclusive = small, poorly fitted or top-dose-only effect, or another doubt; inactive = no such curve, though single readings can be large; an effect the other way counts as inactive or inconclusive. % is set by controls: 0 for no effect and ±100 for the full control effect; potency is the fitted concentration of half-maximal effect.
SMILES,Luc counter,VP16 counter,RORg inh
CSCC[C@H](NC(=O)[C@H](CO)NC(=O)[C@H](Cc1ccc(O)cc1)NC(=O)[C@@H](N)CO)C(=O)N[C@@H](CCC(=O)O)C(=O)N[C@@H](Cc1cnc[nH]1)C(=O)N[C@@H](Cc1ccccc1)C(=O)N[C@@H](CCCNC(=N)N)C(=O)N[C@@H](Cc1c[nH]c2ccccc12)C(=O)NCC(=O)N[C@@H](CCCCN)C(=O)N1CCC[C@H]1C(=O)N[C@H](C(=O)NCC(=O)N[C@@H](CCCCN)C(=O)N[C@@H](CCCCN)C(=O)N[C@@H](CCCNC(=N)N)C(=O)N[C@@H](CCCNC(=N)N)C(=O)N1CCC[C@H]1C(=O)N[C@H](C(=O)N[C@@H](CCCCN)C(=O)N[C@H](C(=O)N[C@@H](Cc1ccc(O)cc1)C(=O)N1CCC[C@H]1C(=O)O)C(C)C)C(C)C)C(C)C,.,6.5%,10.3%
COC(=O)Cc1nc(Nc2ccccc2)sc1C,.,0.9%,11.0%
O=C(N/N=C/c1cccc([N+](=O)[O-])c1O)c1cccs1,-6.6%,0.794µM*,1.12µM*
OC(c1ccccc1)c1nccc2ccccc12 (stereo not given),0.3%,-11.3%,12.6µM*
COc1ccc(/C(C)=N/Nc2cccc(C(=O)O)c2)cc1OC,-2.6%,-23.2%,-2.6%
COCC(=O)NNC(=S)Nc1cccc(C)c1C,-0.8%,-16.8%,?
CCCCN(C)C1CCN(C(=S)Nc2cccc(SC)c2)CC1,-0.4%,10.5%,-8.0%
CCCC(=O)Nc1ccc2oc(-c3ccncc3)nc2c1,-1.7%,-9.5%,5.4%
O=C(N/N=C/c1cccs1)c1[nH]ncc1Br,.,-10.1%,-14.8%
CC(C)(C)C1C/C(=C/c2ccccn2)C(=O)/C(=C/c2ccccn2)C1 (stereo not given),-4.1%,?,5.62µM*
O=C(CNCc1ccccc1)Nc1ccccc1-c1ccccc1,2.9%,0.2%,-4.2%
Cc1ccc(/C=N/Nc2ncnc3nc[nH]c23)cc1,.,-22.1%,-3.0%
CS(=O)(=O)N(CC(=O)N1CCCC1)c1ccc(Cl)cc1,.,-1.5%,1.1%
S=c1[nH]nc(Cc2cccs2)n1-c1ccccc1,-1.4%,?,11.2µM*
Cc1ccsc1/C=N/n1c(-c2cc(-c3ccccc3)n[nH]2)n[nH]c1=S,.,?,2.82µM*
COc1ccc(-c2nc(N)n(C(=O)c3ccccc3Cl)n2)cc1,-4.5%,-5.0%,-9.8%
Cc1cc(C(=O)CN2C(=O)C(=O)N(Cc3ccccc3)C2=O)c(C)n1-c1ccc2c(c1)OCCO2,2.0%,7.2%,6.1%
COc1cc(NS(C)(=O)=O)ccc1Nc1c2ccccc2nc2ccccc12,-4.8%,1.0%,20µM*
Cc1onc(-c2c(F)cccc2Cl)c1C(=O)NCCc1ccncc1,.,-9.7%,38.8%
COC(=O)c1ccccc1NC(=O)Oc1ccc(C(C)C)cc1,-2.0%,-1.2%,10.1%
CCCC(=O)Nc1nnc(-c2ccc(Cl)s2)o1,-3.6%,?,8.91µM*
Cc1c(Cl)cccc1NC(=S)NC1CCCC1,.,5.62µM*,4.47µM*
CCCn1c(C(O)c2ccc(C)cc2)nc2ccccc21 (stereo not given),.,?,2.82µM*
Cc1cc(C)c2cc(CN(CCCO)S(=O)(=O)c3ccccc3F)c(=O)[nH]c2c1,.,-20.3%,-10.4%
O=C(O)CCn1c(SCc2ccccc2)nc2ccccc21,-2.2%,.,1.9%[0.365 µM]
SMILES,Luc counter,VP16 counter,RORg inh
COc1ccc(S(=O)(=O)Nc2ccc(Cc3ccncc3)cc2)cc1C,.,22.4µM*,31.8%
CCn1cc(SCC(=O)N2CCOCC2)c2ccccc21,0.4%,1.1%,-2.4%
CC(C)(C)c1nn2cnnc2n(/N=C/c2cccc3ccccc23)c1=O,-4.8%,3.2%,3.5%
O=C(c1ccco1)N1CCN(C/C=C/c2ccccc2)CC1,.,-4.0%,17.4%
N#C/C(=C\c1cccnc1)c1nc2c(s1)CCCC2,0.8%,-1.5%,-31.9%
COc1ccc2c(c1)-c1c(ssc1=S)C(C)(C)N2C(=O)CSC1=NCCS1,6.1%,-4.5%[0.365 µM],?
COC(=O)c1ccccc1NC(=S)NC(=O)c1cccc2ccccc12,-2.8%,17.8µM*,4.47µM*
COc1ccc2[nH]c(-c3ccccc3)cc2c1,.,-4.3%,14.0%
O=C1C(NS(=O)(=O)c2cccs2)=C(N2CCOCC2)C(=O)c2ccccc21,.,-13.1%,-22.6%
COc1ccc([N+](=O)[O-])cc1NS(=O)(=O)c1ccccc1,4.3%,-16.9%,18.0%
CCN1CCc2c(sc(NC(=S)NC(=O)c3ccc(Cl)cc3)c2C(N)=O)C1,.,11.9%,15.2%
Nc1ccc(S(=O)(=O)NC2(C(F)(F)F)NC(=O)N(c3ccccc3F)C2=O)cc1 (stereo not given),.,0.4%,-8.4%
CCNC(=S)N(CCc1c(C)[nH]c2ccccc12)Cc1cccnc1,.,-19.8%,-0.6%
Cc1cc(C)nc(/N=C(\N)Nc2ccc(OCCC(C)C)cc2)n1,.,-29.5%,?
O=C(Nc1nnc(-c2ccncc2)o1)c1ccccc1F,-2.6%,10µM*,?
CN(C)C(=O)CN1CCN(Cc2cn(C)nc2-c2ccc3c(c2)OCCO3)CC1,-0.8%,0.1%,-11.1%
O/N=C(\c1ccccn1)C1CC1c1ccccc1 (stereo not given),1.6%,-13.1%,12.6µM*
COc1ccccc1N1CCN(c2ccc3ccccc3n2)CC1,.,-25.7%,-21.5%
C/C(=N\OCC(=O)OC(C)C(=O)Nc1ccc(C(N)=O)cc1)c1ccc2c(c1)OCO2 (stereo not given),.,1.1%,11.5%
CN(C)c1ccc(NC(=O)CN2C(=O)c3ccccc3C2=O)cc1,.,16.4%,-6.8%[1.91 µM]
CC1C/C(=C/c2ccco2)C(=O)/C(=C/c2ccco2)C1 (stereo not given),1.9%,17.3%,31.1%
O=C(NCCN1CCOCC1)c1ccc(-n2c(=O)c(=O)[nH]c3ccccc32)cc1,-1.0%,.,.
CCCCCn1nc(C)c(/C=N/NC(=O)c2ccoc2C)c1C,-11.1%,8.91µM*,?
Cc1ccc(NC(=O)CN(C)C(=O)c2n[nH]c(=O)c3ccccc23)cc1,3.8%,-18.2%,14.0%
CCN(CC)c1ccc(/C=C/C(=O)c2cccnc2)cc1,-4.3%,-5.1%,6.4%
SMILES,Luc counter,VP16 counter,RORg inh
COc1ccc(C2CC2/C(=N/O)c2ccccc2)cc1 (stereo not given),-3.4%,-2.3%,21.7%
C=Cc1ccc(Cn2nc(-c3ccccc3)ccc2=O)cc1,.,-2.8%,-3.2%
O=C(c1cc(COc2cccc3cnccc23)on1)N1CCCC(CCCO)C1 (stereo not given),.,2.82µM*,?
O=C(c1nc2ccc(Cl)cn2c1CN1CCC[C@H]1CO)N1CCCCCCC1,.,-6.5%,6.9%
NC(=O)CC(NC(=O)c1ccccc1)c1ccc(N2CCC(Br)CC2)c([N+](=O)[O-])c1 (stereo not given),.,12.6µM*,?
O=C(CCNC(=O)c1ccccc1)OCC(=O)c1cccc(Cl)c1,0.9%,2.1%,8.9%
O=C(Nc1ccccc1C(=O)O)c1ccc(CN2C(=O)c3ccccc3C2=O)cc1,.,5.9%,25.0%
Cc1ccccc1CSc1ccc2nnc(-c3ccccn3)n2n1,0.0%,-18.5%,4.0%
S=C1NC2=C(CCCC2=C2SCCCS2)C(c2ccccc2)N1 (stereo not given),-3.8%,7.94µM*,?
COc1ccccc1/C=C/CN1CCNC(=O)C1CC(=O)NCCc1cnccn1 (stereo not given),.,4.9%,-24.4%
CCn1c(=O)c(C(=O)NNC(=O)c2ccccc2Cl)c(O)c2ccccc21,.,?,7.94µM*
CCN(c1ccccc1)S(=O)(=O)c1cc(C(=O)Oc2ccc3c(C)cc(=O)oc3c2)ccc1C,-1.8%,25.5%,-14.7%
CCn1cc(CCC(=O)NC2CCCC2)c2ccccc21,.,5.4%,6.1%
NC(=S)N/N=C1\CC(n2nnnc2-c2ccccc2Cl)C2COC1O2 (stereo not given),8.1%,?,11.2µM*
O=C(C1CC1)N1CCc2cc(Br)cc(S(=O)(=O)N3CCN(c4ccccn4)CC3)c21,-3.1%,22.4µM*,1.5%
N#C/C(=C\c1cccs1)C(=O)c1ccccc1Cl,.,7.94µM*,?
Cc1cc(=O)oc2cc(NC(=O)C(CCCN=C(N)N)NC(=O)OCc3ccccc3)ccc12 (stereo not given),.,4.0%,-7.8%

# Compound activity from PubChem.
